Assays:
Assay in all cases: growth AUC relative to DMSO control (median of replicates) (fraction); higher = more growth (less inhibition), active = hit call of the paper
Settings in all cases: 20 µM; 24 h;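 active = AUC reduced over 20% with Padj below 0.05 in at least 2 of 3 replicates; inactive = otherwise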
Akkermansia muciniphila = system: Akkermansia muciniphila
In short: (§1)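 For each compound at 20 µM (1% DMSO), gut bacterial monocultures seeded at OD600 0.05 grew anaerobically in mGAM at 37 °C in round-bottom 96-well plates. Hourly OD600 readings over 24 h gave growth curves whose minimum OD was set to 0. Area under these curves was normalised to the plate median of solvent-only wells, or to row and column medians on the industrial chemical plate. Values are medians of three biological replicates grown on separate days.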

Bacteroides caccae = system: Bacteroides caccae
In short: as §1

Bacteroides clarus = system: Bacteroides clarus
In short: as §1

Bacteroides dorei = system: Bacteroides dorei
In short: as §1

Bacteroides stercoris = system: Bacteroides stercoris
In short: as §1

[1] = system: Bacteroides thetaiotaomicron
In short: as §1

Bacteroides uniformis = system: Bacteroides uniformis
In short: as §1

[2] = system: Bifidobacterium longum subsp. longum
In short: as §1

Clostridium difficile = system: Clostridium difficile
In short: as §1

Collinsella aerofaciens = system: Collinsella aerofaciens
In short: as §1

Measured: growth AUC

CCOP(=S)(OCC)Oc1cc(C)nc(N(CC)CC)n1
inactive: Akkermansia muciniphila 1.03 | Bacteroides caccae 0.926 | Bacteroides clarus 0.979 | Bacteroides dorei 0.976 | Bacteroides stercoris 0.938 | [1] 0.961 | Bacteroides uniformis 0.943 | [2] 1.01 | Clostridium difficile 1 | Collinsella aerofaciens 0.994

O=[N+]([O-])c1c(Cl)c(Cl)cc(Cl)c1Cl
inactive: Akkermansia muciniphila 1.02 | Bacteroides caccae 0.973 | Bacteroides clarus 1.01 | Bacteroides dorei 1.01 | Bacteroides stercoris 1.19 | [1] 1.04 | Bacteroides uniformis 0.992 | [2] 0.98 | Clostridium difficile 1.02 | Collinsella aerofaciens 1.05

Clc1nc(Cl)nc(Nc2ccccc2Cl)n1
inactive: Akkermansia muciniphila 1.04 | Bacteroides caccae 1.02 | Bacteroides clarus 0.962 | Bacteroides dorei 1.02 | Bacteroides stercoris 1.07 | [1] 0.995 | Bacteroides uniformis 0.997 | [2] 1.01 | Clostridium difficile 1.03 | Collinsella aerofaciens 1.01

CS(=O)(=O)c1ccc(C(=O)C2C(=O)CCCC2=O)c(Cl)c1COCC(F)(F)F
inactive: Akkermansia muciniphila 1.07 | Bacteroides caccae 1.02 | Bacteroides clarus 0.988 | Bacteroides dorei 0.999 | Bacteroides stercoris 1.02 | [1] 0.989 | Bacteroides uniformis 0.989 | [2] 1.01 | Clostridium difficile 0.979 | Collinsella aerofaciens 1.03

CN1CSC(=S)N(C)C1
inactive: Akkermansia muciniphila 1.02 | Bacteroides caccae 1.01 | Bacteroides clarus 0.939 | Bacteroides dorei 1.03 | Bacteroides stercoris 0.942 | [1] 0.976 | Bacteroides uniformis 1.05 | [2] 1.01 | Clostridium difficile 0.976 | Collinsella aerofaciens 1.07

O=[N+]([O-])c1ccc(Oc2ccc(Cl)cc2Cl)cc1
inactive: Akkermansia muciniphila 1.09 | Bacteroides caccae 0.959 | Bacteroides clarus 0.971 | Bacteroides dorei 0.973 | Bacteroides stercoris 1.09 | [1] 0.99 | Bacteroides uniformis 0.931 | [2] 0.972 | Clostridium difficile 0.97 | Collinsella aerofaciens 0.998

CC1(C(=O)Nc2ccc(O)c(Cl)c2Cl)CCCCC1
inactive: Akkermansia muciniphila 0.827 | Bacteroides caccae 0.986 | Bacteroides clarus 0.954 | Bacteroides dorei 0.995 | Bacteroides stercoris 0.952 | [1] 0.94 | Bacteroides uniformis 0.962 | [2] 0.978 | Clostridium difficile 0.98 | Collinsella aerofaciens 0.995

COc1nc(NC(C)C)nc(NC(C)C)n1
inactive: Akkermansia muciniphila 1.01 | Bacteroides caccae 1.04 | Bacteroides clarus 0.993 | Bacteroides dorei 0.994 | Bacteroides stercoris 0.979 | [1] 1.02 | Bacteroides uniformis 1.02 | [2] 1.02 | Clostridium difficile 0.98 | Collinsella aerofaciens 0.995

[CH3][Hg][Cl]
inactive: Akkermansia muciniphila 0.749 | Bacteroides caccae 0.912 | Bacteroides clarus 0.837 | Bacteroides dorei 0.96 | Bacteroides stercoris 0.903 | [2] 0.868 | Clostridium difficile 0.902 | Collinsella aerofaciens 1.01
active: [1] 0.679 | Bacteroides uniformis 0.77

Cc1cccc(C)c1N(Cn1cccn1)C(=O)CCl
inactive: Akkermansia muciniphila 1.02 | Bacteroides caccae 0.829 | Bacteroides clarus 0.997 | Bacteroides dorei 0.974 | Bacteroides stercoris 1.01 | [1] 0.987 | Bacteroides uniformis 0.969 | [2] 1.07 | Clostridium difficile 1.01 | Collinsella aerofaciens 0.952

CCC(C)c1cc([N+](=O)[O-])cc([N+](=O)[O-])c1O (stereo not given)
inactive: Akkermansia muciniphila 1.07 | Bacteroides caccae 0.967 | Bacteroides clarus 0.879 | Bacteroides dorei 0.902 | Bacteroides stercoris 0.865 | [1] 0.876 | Bacteroides uniformis 0.889 | [2] 0.981 | Clostridium difficile 0.951 | Collinsella aerofaciens 0.956

Clc1cc(Cl)c(Cl)c(Cl)c1
inactive: Akkermansia muciniphila 0.953 | Bacteroides caccae 0.971 | Bacteroides clarus 0.989 | Bacteroides dorei 0.957 | Bacteroides stercoris 0.887 | [1] 0.997 | Bacteroides uniformis 1.02 | [2] 1 | Clostridium difficile 0.977 | Collinsella aerofaciens 0.922

COCCN(C(=O)CCl)c1c(C)cccc1C
inactive: Akkermansia muciniphila 0.91 | Bacteroides caccae 0.969 | Bacteroides clarus 0.967 | Bacteroides dorei 1.02 | Bacteroides stercoris 0.967 | [1] 0.989 | Bacteroides uniformis 0.973 | [2] 0.851 | Clostridium difficile 1 | Collinsella aerofaciens 1.02

CC(C)OC(=O)Nc1ccccc1
inactive: Akkermansia muciniphila 0.984 | Bacteroides caccae 1.02 | Bacteroides clarus 1.02 | Bacteroides dorei 1.07 | Bacteroides stercoris 1.12 | [1] 1.01 | Bacteroides uniformis 0.98 | [2] 0.988 | Clostridium difficile 1.05 | Collinsella aerofaciens 1.02
